Data reported in PubChem BioAssay (NCATS).
Results filed as inconclusive are left out. Entries that show only a call come without a potency. Calls of active or inactive are those of the source. Calls follow the shape of the dose curve; as a rule, active = well fitted cell-killing curve with a large enough effect; inconclusive = small, poorly fitted or top-dose-only effect, or effect the other way; inactive = no such curve, though single readings can be large or run the other way.

Assay: Viability qHTS for spleen associated tyrosine kinase inhibitor (SYKi) naive MV4-11 cells (AID 1963823); also: nearly all actives have a fitted effect of over 40% in size
Conditions: MV4-11 AML viability, CellTiter-Glo luminescence, 72 h; series mostly up to 45 µM
How it was run: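 Cells: MV4-11, SYK inhibitor naive, 500 per well. Treatment: library compounds, 72 hr, 37 C, 5% CO2. Read-out: CellTiter-Glo luminescence after 10 min RT.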
Potency is read from the fitted curve at half-maximal effect.

| Compound | Potency | viability (% of control) |
| --- | --- | --- |
| CC1C2=CC(=O)OC2(O)CC2C1C(O)CC1C(C)(CO)CCCC21C (stereo unspecified) | inactive |  |
| COC(=O)C1=CO[C@@H](O[C@@H]2O[C@H](COC(=O)/C=C/c3cc(OC)c(O)c(OC)c3)[C@@H](O)[C@H](O)[C@H]2O)[C@@H]2C(CO)=CC[C@H]12 | inactive |  |
| C=C1[C@H]2[C@H](O[C@@H]3O[C@H](COC(=O)/C=C/c4cc(OC)c(O)c(OC)c4)[C@@H](O)[C@H](O)[C@H]3O)OC=C(C(=O)O)[C@H]2C[C@@H]1O | inactive |  |
| C[C@@H]1CC[C@]2(C(=O)O)CC[C@]3(C)C(=CCC4[C@@]5(C)C[C@@H](O)[C@H](O)[C@@](C)(CO)C5CC[C@]43C)C2[C@]1(C)O (stereo partly specified) | inactive |  |
| C[C@H](NC(=O)CCc1nc2ccccc2c(=O)[nH]1)c1ccccc1 | inactive |  |
| Cc1cn2cc(CC(=O)N3CCC4(CC3)CN(Cc3ccc(-n5nccn5)cc3Cl)C4)nc2s1 | 16.4 µM (active) |  |
| Nc1nc2c(cnn2CCCc2ccc(O)cc2)c2nc(-c3ccco3)nn12 | inactive |  |
| CC1C(=O)CC2C3CCC(C(=O)O)C12CC3(C)CO (stereo unspecified) | inactive |  |
| CC1CC=C2C1CC1(O)C(=O)CC2(C)C1(C)CO (stereo unspecified) | inactive |  |
| NS(=O)(=O)c1ccc(N2CCN(CC[C@@H]3OCCc4ccccc43)CC2)cc1 | 11.6 µM (active) |  |
| C[C@]1(O)CC[C@@H]2C(C(=O)O)=CO[C@@H](O[C@@H]3O[C@H](CO)[C@@H](O)[C@H](O)[C@H]3O)[C@@H]21 | inactive |  |
| CC1(C)CC[C@]2(C(=O)O[C@@H]3O[C@H](CO)[C@@H](O)[C@H](O)[C@H]3O)CC[C@]3(C)C(=CCC4[C@@]5(C)C[C@@H](O)[C@H](O)C(C)(C)C5CC[C@]43C)C2[C@@H]1O (stereo partly specified) | inactive |  |
| C[C@@H]1O[C@@H](O[C@H]2[C@H](O[C@H]3[C@H](O[C@H]4CC[C@@]5(C)C(CC[C@]6(C)C5CC=C5[C@@H]7CC(C)(C)C[C@@H](O)[C@]7(C)CC[C@]56C)[C@@]4(C)CO)O[C@H](C(=O)O)[C@@H](O)[C@@H]3O)O[C@H](C(=O)O)[C@H](O)[C@@H]2O)[C@H](O)[C@H](O)[C@H]1O (stereo partly specified) |  | 83.8% [at 9.25 µM] (inactive) |
| COc1ccccc1CC(C(=O)O)N(C)C(=O)c1ccccc1 (stereo unspecified) | inactive |  |
| NC(=O)c1cnc(NCCc2ccc(O)c(Cl)c2)nc1NCc1ccccc1 | 0.0231 µM (active) |  |
| C/C=C1\[C@H](O[C@@H]2O[C@H](CO)[C@@H](O)[C@H](O)[C@H]2O)OC=C(C(=O)OC)[C@H]1CC(=O)OC | inactive |  |
| C[C@@H]1O[C@@H](OC[C@H]2O[C@@H](OCC3CCC4CC3C4(C)C)[C@H](O)[C@@H](O)[C@@H]2O)[C@H](O)[C@H](O)[C@H]1O (stereo partly specified) | inactive |  |
| O=C(O)c1ccc(N2C(=O)/C(=C/c3ccc(-c4ccc([N+](=O)[O-])cc4)o3)C=C2c2ccccc2)cc1 | inactive |  |
| CO[C@H]1O[C@@H]2O[C@]3(C)CC[C@H]4[C@H](C)CC[C@@H]([C@H]1C)[C@@]24OO3 | 1.84 µM (active) |  |
| CC(C)C1NC(=O)C(CC2(O)c3ccccc3N3C(=O)C(Cc4ccccc4)NC32)NC1=O (stereo unspecified) | inactive |  |
| CCn1c(=O)c2cc(C(N)=O)c(N)nc2n(C2CC2)c1=O | inactive |  |
| O=S(=O)(c1ccccc1)c1cnc2c(N3CCNCC3)cccc2c1 | inactive |  |
| C=C1[C@@H]2CC[C@@]3(C)[C@H](c4ccoc4)OC(=O)C[C@]13O[C@H]1CC(=O)C(C)(C)[C@H](C(O)C(=O)OC)[C@]12C (stereo partly specified) | inactive |  |
| C[C@@H](CC[C@@H]1[C@@]2(C)CCCC(C)(C)C2CC[C@@]1(C)O)CC(=O)O (stereo partly specified) | inactive |  |
| O=C(/C=C/c1ccc(O)cc1)N[C@@H](Cc1ccc(O)cc1)C(=O)O | inactive |  |
| C[C@]12CCC[C@](C)(C(=O)O)C1[C@@H](O)[C@@H](O)C13CC(CCC12)C(CO)(O[C@@H]1O[C@H](CO)[C@@H](O)[C@H](O)[C@H]1O)C3 (stereo partly specified) | inactive |  |
